According to PubChem BioAssay (NCATS):
Records with an inconclusive call do not appear. Active and inactive are the calls of the source. Unless noted, calls follow the shape of the dose curve; as a rule, active = well fitted curve in either direction with a large enough effect (not every such curve was filed as active); inconclusive = small, poorly fitted or top-dose-only effect, or another doubt; inactive = flat fitted curve, though single readings scatter.

Experiments:
[1] = AP1 Signaling Pathway (AID 357); settings: ME-180 AP-1-bla reporter, EGF-induced, beta-lactamase ratio, 5 h; at 17.2 µM (top of the series) unless noted; also: % is scaled to controls: 0 for no effect and ±100 for the full control effect
Outline: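 ME-180 cells with beta-lactamase reporter under AP-1 response element, stimulated with EC50 EGF; compounds tested in titration series, 5 h at 37 °C. CCF4 substrate added 2.5 h at room temperature; 460/530 nm emission ratio gave %activity and AC50.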

[2] = NFAT Signaling Pathway (AID 444); settings: Jurkat NFAT-bla M1, carbachol, beta-lactamase ratio, 5 h; at 17.2 µM (top of the series) unless noted;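 also: carbachol stimulus at about its EC50 of 1 µM final; % is scaled to controls: 0 for no effect and ±100 for the full control effect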
Outline: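 Jurkat cells carrying an NFAT-driven β-lactamase reporter and co-transfected muscarinic M1 receptor were treated with compound plus carbachol (1 uM final, an EC50 level) for 5 h at 37 °C. CCF4 loading followed for 1 h at RT; 460/530 nm ratio gave %activity.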

[3] = Stat Signaling Pathway (AID 446);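 also: ME-180 cervical cancer cells given 40 pM IL-6 alongside compound; SIE-controlled beta-lactamase reporter measured as 460/530 nm FRET emission ratio; % is scaled to controls: 0 for no effect and ±100 for the full control effect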
Outline: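 Screening format detects activators and inhibitors alike: ME-180 SIE-bla cells stimulated at 40 pM IL-6 for 5 hrs with compound, then dual-emission beta-lactamase read at 405 nm excitation.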

[4] = target: Glucocorticoid receptor (Homo sapiens) (UniProt P04150); experiment: GR-GFP Redistribution (AID 450;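 active = compounds whose dose series gives a full or clear partial fitted curve of increased nuclear translocation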; also: potency is read from the fitted curve at half-maximal effect); settings: U2OS GR-GFP nuclear translocation, laser cytometry, 2 h
[5] = target: Glucocorticoid receptor (Homo sapiens) (UniProt P04150); experiment: GR-EFC Redistribution (AID 451; calls by dose curve; also: potency is read from the fitted curve at half-maximal effect); settings: CHO-K1 GR-EFC translocation, beta-gal luminescence, 2 h
Outline: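 CHO-K1 cells stably expressing nuclear-localized β-gal enzyme acceptor and GR fused C-terminally to the enzyme donor fragment; ligand-driven nuclear translocation restores β-gal by complementation. Compounds titrated up to 46 uM final, 2 h at 37 °C; luminescence read.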

[6] = target: Mitogen-activated protein kinase 10 (Mus musculus) (UniProt Q61831); experiment: JNK3 AlphaScreen Assay (AID 530);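 also: kinase came from lysate of stimulated human HepG2 cells; signal reports phosphorylation of biotinylated GST-cJun 1-79 at Ser73 with 10 µM ATP; % is scaled to controls: 0 for no effect and ±100 for the full control effect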
Outline: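 JNK3 came from HepG2 lysates pre-activated with IL-1beta and TNF-alpha and phosphorylated biotinylated GST-cJun (1-79) at 10 uM ATP, pH 7.6, room temperature. Compounds were titrated. AlphaScreen signal used anti-phospho-cJun (Ser73) antibody.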

[7] = target: 3',5'-cyclic-AMP phosphodiesterase 4B (Homo sapiens) (UniProt Q07343); experiment: qHTS Assay for Inhibitors of PDE-IV (AID 607; active = well fitted activation curve with a large enough effect in the main read-out, with a control signal flat, not every such curve was filed as active; also: % of control where 0% means no effect)
Outline: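 The readout is membrane depolarisation from a cAMP-sensing CNG channel, detected with a potential dye at ex 535/em 590. Cells were HEK293-derived (endogenous PDE-IV) at 1000 cells/well, titrated up to 22.9 uM final.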

Chain of Glucocorticoid receptor (Homo sapiens) (P04150 whole entry, looked up, the tested form may be a part): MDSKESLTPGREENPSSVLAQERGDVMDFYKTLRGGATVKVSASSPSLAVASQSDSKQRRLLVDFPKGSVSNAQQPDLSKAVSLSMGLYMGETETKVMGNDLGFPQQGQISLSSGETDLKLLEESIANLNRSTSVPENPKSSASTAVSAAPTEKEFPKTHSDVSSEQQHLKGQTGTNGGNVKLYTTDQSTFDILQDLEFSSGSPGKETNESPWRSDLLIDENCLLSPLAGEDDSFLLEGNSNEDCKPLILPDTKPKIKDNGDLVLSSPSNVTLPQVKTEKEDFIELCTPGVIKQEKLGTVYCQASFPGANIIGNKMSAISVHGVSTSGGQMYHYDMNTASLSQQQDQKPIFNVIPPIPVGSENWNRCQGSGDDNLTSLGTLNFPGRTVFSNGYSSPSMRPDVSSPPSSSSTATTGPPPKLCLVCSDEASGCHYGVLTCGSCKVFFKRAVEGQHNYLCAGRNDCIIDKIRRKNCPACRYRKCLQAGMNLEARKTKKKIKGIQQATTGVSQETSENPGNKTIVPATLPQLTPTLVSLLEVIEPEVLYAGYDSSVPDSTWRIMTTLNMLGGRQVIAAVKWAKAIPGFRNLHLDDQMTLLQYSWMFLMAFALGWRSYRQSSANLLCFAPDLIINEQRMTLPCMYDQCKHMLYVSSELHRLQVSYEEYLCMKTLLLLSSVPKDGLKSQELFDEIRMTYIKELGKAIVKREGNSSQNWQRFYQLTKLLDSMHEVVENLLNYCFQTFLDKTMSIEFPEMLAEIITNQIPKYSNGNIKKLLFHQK
Chain of 3',5'-cyclic-AMP phosphodiesterase 4B (Homo sapiens) (Q07343 whole entry, looked up): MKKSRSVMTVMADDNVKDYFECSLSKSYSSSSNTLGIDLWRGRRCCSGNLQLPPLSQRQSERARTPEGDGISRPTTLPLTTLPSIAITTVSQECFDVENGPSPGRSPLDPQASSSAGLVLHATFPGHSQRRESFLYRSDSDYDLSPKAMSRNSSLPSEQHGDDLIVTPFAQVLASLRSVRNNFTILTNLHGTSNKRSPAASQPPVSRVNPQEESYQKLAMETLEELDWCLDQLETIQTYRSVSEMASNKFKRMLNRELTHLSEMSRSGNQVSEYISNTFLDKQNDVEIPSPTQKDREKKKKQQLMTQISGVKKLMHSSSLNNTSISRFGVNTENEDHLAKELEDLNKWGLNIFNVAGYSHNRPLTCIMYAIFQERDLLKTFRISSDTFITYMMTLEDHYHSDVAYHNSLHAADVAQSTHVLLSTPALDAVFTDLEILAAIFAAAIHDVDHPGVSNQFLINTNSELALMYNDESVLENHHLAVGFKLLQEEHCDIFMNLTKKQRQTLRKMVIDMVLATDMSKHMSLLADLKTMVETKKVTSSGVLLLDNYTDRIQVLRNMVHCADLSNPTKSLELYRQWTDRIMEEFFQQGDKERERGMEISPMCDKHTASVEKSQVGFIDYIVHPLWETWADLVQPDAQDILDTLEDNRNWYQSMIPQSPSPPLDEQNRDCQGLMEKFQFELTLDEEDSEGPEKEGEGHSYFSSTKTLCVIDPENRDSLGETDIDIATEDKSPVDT

NC(=NCCC[C@@H](N)C(=O)O)N[N+](=O)[O-]
inactive: activity change, negative = inhibition [1] 2.85% [at 38 µM] | activity change, negative = inhibition [2] 2.93% [at 38 µM] | outcome [3] | Potency [4] > 46 µM | Potency [5] > 46 µM | outcome [6] | outcome [7]

CCCCNC(=O)Nc1ccc(C(O)(C(=O)OC)C(F)(F)F)cc1 (stereo unspecified)
inactive: activity change, negative = inhibition [1] -12.1% | activity change, negative = inhibition [2] 26.8% | outcome [3] | Potency [4] > 20.6 µM

CCN(CC)CCN=Cc1c(O)n(CCc2ccccc2)c(=O)[nH]c1=O
inactive: activity change, negative = inhibition [1] -7.05% | activity change, negative = inhibition [2] -1.81% | outcome [3] | Potency [4] > 20.6 µM

COc1cccc(-n2c(C)nc3ccccc3c2=O)c1
inactive: activity change, negative = inhibition [1] 10.2% | activity change, negative = inhibition [2] 3.48% | outcome [3] | Potency [4] > 20.6 µM

CC(=O)C1(c2ccccc2)CCNCC1
inactive: activity change, negative = inhibition [1] 6.36% | activity change, negative = inhibition [2] -17.3% | outcome [3] | Potency [4] > 20.6 µM

CCCCCCn1c(O)c(C(C)=NC)c(=O)[nH]c1=O
inactive: activity change, negative = inhibition [1] -9.96% | activity change, negative = inhibition [2] 21.1% | outcome [3] | Potency [4] > 20.6 µM

COc1ccc2c(c1)c(C(=O)O)c(C)n2CC(C)C
inactive: activity change, negative = inhibition [1] 12.3% | activity change, negative = inhibition [2] 1.61% | outcome [3] | Potency [4] > 20.6 µM

CN1C[C@@H](CNC(=O)OCc2ccccc2)C[C@H]2c3cccc4c3c(cn4C)C[C@@H]21
inactive: activity change, negative = inhibition [1] 29.6% [at 38 µM] | activity change, negative = inhibition [2] 0.446% [at 38 µM] | outcome [3] | Potency [4] > 46 µM | Potency [5] > 46 µM | outcome [6]

CC(=NCCO)c1c(O)n(C)c(=O)n(C)c1=O
inactive: activity change, negative = inhibition [1] 9.85% | activity change, negative = inhibition [2] -3.31% | outcome [3] | Potency [4] > 20.6 µM
